The results in this text go back to PMC4336329 (PLoS ONE, 2015).

The whole screen tested about 310,000 compounds, of which about 14,000 (4.5%) showed an effect of 50% or more. The effect is printed as a negative number. Shown is part of a subset that was picked to be rich in strong results.
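Also: peak tail current of the secondary pulse compared with the same well before compound.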

For this test, the target named is human ether-à-go-go-related gene (hERG) potassium channel (human, UniProt Q12809). Briefly: primary screen, population patch clamp on CHO cells stably expressing hERG; higher = less effect of the substance.
human ether-à-go-go-related gene (hERG) potassium channel, sequence (Q12809 whole entry, looked up): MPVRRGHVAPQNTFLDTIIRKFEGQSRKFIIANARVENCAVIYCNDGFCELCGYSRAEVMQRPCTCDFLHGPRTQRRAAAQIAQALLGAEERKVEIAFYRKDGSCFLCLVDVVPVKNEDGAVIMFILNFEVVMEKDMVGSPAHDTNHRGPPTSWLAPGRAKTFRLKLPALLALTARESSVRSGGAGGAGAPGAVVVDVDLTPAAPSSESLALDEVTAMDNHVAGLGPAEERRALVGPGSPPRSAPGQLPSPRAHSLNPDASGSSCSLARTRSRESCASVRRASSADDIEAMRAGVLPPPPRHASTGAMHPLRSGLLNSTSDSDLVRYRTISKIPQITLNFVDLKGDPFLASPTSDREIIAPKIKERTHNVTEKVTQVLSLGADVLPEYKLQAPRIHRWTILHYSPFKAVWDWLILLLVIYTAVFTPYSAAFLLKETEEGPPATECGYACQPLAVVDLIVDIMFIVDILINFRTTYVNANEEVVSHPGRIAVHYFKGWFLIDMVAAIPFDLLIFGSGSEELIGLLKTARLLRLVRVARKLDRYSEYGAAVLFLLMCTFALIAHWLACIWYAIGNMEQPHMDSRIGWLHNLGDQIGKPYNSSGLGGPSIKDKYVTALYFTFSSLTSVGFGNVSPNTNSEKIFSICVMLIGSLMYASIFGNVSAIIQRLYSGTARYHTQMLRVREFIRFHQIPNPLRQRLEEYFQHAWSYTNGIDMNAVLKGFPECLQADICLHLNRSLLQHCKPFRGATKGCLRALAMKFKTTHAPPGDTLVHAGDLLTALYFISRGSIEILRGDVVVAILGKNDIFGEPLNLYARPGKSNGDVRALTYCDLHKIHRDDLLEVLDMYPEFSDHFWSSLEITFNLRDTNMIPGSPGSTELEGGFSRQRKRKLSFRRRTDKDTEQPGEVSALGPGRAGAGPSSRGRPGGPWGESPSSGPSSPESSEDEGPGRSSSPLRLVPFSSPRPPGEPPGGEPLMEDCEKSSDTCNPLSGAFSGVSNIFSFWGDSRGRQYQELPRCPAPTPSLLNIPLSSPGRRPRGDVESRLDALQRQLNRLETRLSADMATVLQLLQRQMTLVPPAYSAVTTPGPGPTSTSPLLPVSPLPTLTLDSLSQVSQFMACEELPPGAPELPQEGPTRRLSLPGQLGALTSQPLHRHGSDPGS
`COc1cc(C(=O)N(C)CCOc2ccccc2)ccc1OCC(=O)Nc1cccc(C(F)(F)F)c1`: the “hERG current change (%, negative = inhibition) at 10uM” value is listed as -14.2%. `O=C(CS(=O)c1cccc(C(F)(F)F)c1)Nc1ccc(Cl)cc1Cl` (centres unmarked): the “hERG current change (%, negative = inhibition) at 10uM” value is 8.83%. In the case of `COc1ccc2cc(CN(CCc3ccccc3)Cc3nnnn3Cc3ccco3)c(=O)[nH]c2c1` it was -29.7%; in that of `COc1ccc(OC)c(C(C(=O)NC2CCCCC2)N(C(=O)c2snc(C(N)=O)c2N)c2ccccc2OC)c1` (centres unmarked), 14.8%; in that of `O=C(NCc1ccco1)C1CCCN(S(=O)(=O)c2ccc(Cl)cc2)C1` (centres unmarked), -13.2%.

In the case of `CN(Cc1nccn1C)C(=O)c1ccc(OC2CCN(CCc3ccccc3)CC2)cc1`, the “hERG current change (%, negative = inhibition) at 10uM” value is recorded as -38.3%. As to `COc1ccc(-c2nnn(-c3cc(Cl)cc(Cl)c3)c2N)cc1`, the “hERG current change (%, negative = inhibition) at 10uM” value is reported as 18.3%. Then `Cc1noc(C)c1CSCC(=O)Nc1nc2ccc(Oc3ccccc3)cc2s1`, with -13.6%; and `Cc1ccc(C(c2sc3nc(C)nn3c2O)N2CCN(c3ccccc3)CC2)cc1` (centres unmarked), with -5.32%; and `CC(NC(=O)/C=C/c1ccco1)c1nc2ccccc2n1Cc1cccc(Cl)c1` (centres unmarked), with -67.2%. In the case of `Cc1ccc(OCC(=O)N(C)CC(=O)Nc2ccccc2Cl)c([N+](=O)[O-])n1` it was -16.7%; in that of `CC1=C(C(=O)Nc2ccccc2)C(c2ccco2)C(C#N)=C(SCC(=O)Nc2cccc(C)c2C)N1` (centres unmarked), 17.9%. Then `CCN1C(=NCCc2cccnc2)N[C@@H](c2ccccc2)C(C(=O)OC)=C1C`, with -51.2%; and `Cc1c(CC(=O)NCCCC(=O)O)c(=O)oc2cc3c(cc12)CCC(C)(C)O3`, with -64.5%; and `Cc1noc(C)c1S(=O)(=O)N1CCCC(C(=O)Nc2nccs2)C1` (centres unmarked), with -13.6%.

Consider `CCC(C)C(NC(=O)C1CCC(C)CC1)C(=O)Nc1ccc(OC)cc1OC` (centres unmarked), for which the “hERG current change (%, negative = inhibition) at 10uM” value was -4.26%. For `CN1CCc2c(C#N)c(N3CCCCC3)nc(N3CCOCC3)c2C1`, the “hERG current change (%, negative = inhibition) at 10uM” value was found to be -24.8%. As for `CN(C)CCNC(=S)Nc1ccc(F)c(F)c1F`, the “hERG current change (%, negative = inhibition) at 10uM” value is listed as 22.3%. Then `COc1cccc(OCc2nnc(SC)n2C)c1`, with -7.06%; and `CCOc1ccc(N/C(SCc2cccc([N+](=O)[O-])c2)=C(/C#N)C(N)=O)cc1`, with -59.1%; and `O=[N+]([O-])c1cc(/C=N/O)ccc1Sc1ccccc1`, with 13.7%. Then `CCN(c1ccccc1)S(=O)(=O)c1ccc(OC)c(NC(=O)CCc2nc3ccccc3c(=O)[nH]2)c1`, with -51.2%; and `CN(C)CCCN(C(=O)c1ccc(S(=O)(=O)N(C)C)cc1)c1nc2cc3c(cc2s1)OCO3.Cl`, with 15.5%; and `NC1=NC[C@H](Cc2ccccc2)N1CCCCC1CCCCC1`, with -25.9%. Then `CCCc1cc(=O)oc2cc(C)cc(OCC(=O)Nc3cccnc3)c12`, with -0.927%.

For the molecule `COc1cccc(NC(=S)N/N=C2\CC(C)(C)Oc3ccc(O)cc32)c1`, the “hERG current change (%, negative = inhibition) at 10uM” value was 3.3%.

Regarding `Cc1ccc(C(=O)Nc2ccc(N3CCOCC3)cc2)cc1S(=O)(=O)N1CCCCC1`, the “hERG current change (%, negative = inhibition) at 10uM” value was -10.1%. In the case of `CCC(=O)Nc1cc(-c2nn(C)c(=O)c3ccccc23)ccc1OC` it was -11.4%. On to `O=C(COC(=O)Cc1ccc(F)cc1)NC1CCCC1`, for which the “hERG current change (%, negative = inhibition) at 10uM” value is 4.84%. Turning to `Cc1cc(C)n(CC(O)CN(c2ccccc2)S(=O)(=O)c2ccc3ccccc3c2)n1` (centres unmarked), the “hERG current change (%, negative = inhibition) at 10uM” value was -6.13%. Turning to `COc1ccc(CNCC(O)(c2ccccc2)c2ccc(Cl)cc2)cc1` (centres unmarked), the “hERG current change (%, negative = inhibition) at 10uM” value is reported as -68.8%. Regarding `O=C(c1ccc([N+](=O)[O-])s1)N1CCN(c2ccccc2)CC1`, the “hERG current change (%, negative = inhibition) at 10uM” value is listed as -25.8%. As for `COc1cccc(-c2nn3c(-c4cccc(C)c4)nnc3s2)c1`, the “hERG current change (%, negative = inhibition) at 10uM” value is reported as 17.5%.

On to `CCN(C(=O)c1ccc(C)c(Br)c1)c1ccccc1`, for which the “hERG current change (%, negative = inhibition) at 10uM” value is -20.5%. Turning to `COc1ccc(C2Nc3ccccc3C(=O)N2Cc2ccccc2)cc1COc1ccccn1` (centres unmarked), the “hERG current change (%, negative = inhibition) at 10uM” value is recorded as -49.4%. In the case of `COc1ccc2c(C)c(CC(=O)N3C[C@H]4C[C@@H](C3)c3cccc(=O)n3C4)c(=O)oc2c1C` it was -3.48%; in that of `O=S(=O)(c1ccc(NC(=S)N/N=C/c2c3ccccc3cc3ccccc23)cc1)N1CCOCC1`, 8.09%. In the case of `CON=C1CCN(c2ncc(C(F)(F)F)cc2Cl)CC1` it was -5.78%; in that of `Fc1ccc(-c2csc3ncnc(N4CCN(c5ccccc5)CC4)c23)cc1`, 16.2%. As to `Cc1ccc(CNC(=O)c2ccc(C#CC(C)(C)O)s2)cc1`, the “hERG current change (%, negative = inhibition) at 10uM” value was -3.51%. Then `O=C(CCCn1ncn2c(cc3occc32)c1=O)NCc1cccc(Cl)c1`, with -61.3%.
